The panel holds about 83,000 compounds, 20% with a hit somewhere; the sample as a whole holds those more often.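 Results are percent growth after 48 hours of single-concentration exposure. 100 means growth as in untreated cells, lower positive values show inhibition; negative values down to -100 show cell death.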 Unmarked numbers belong to inactive results. The source made the active and inactive calls. Rule for the calls: active = growth percent below 10; inactive = the rest.
What was measured:
Experiment in all cases: NCI-60 one-dose screen, 48 h (100 = growth as untreated, 0 = no growth, -100 = all killed)
Conditions in all cases: 10 µM unless noted
[1] = system: DU-145 prostate
[2] = system: K-562 leukemia
[3] = system: MALME-3M melanoma
[4] = system: MDA-MB-231 breast
[5] = system: SF-268 CNS
[6] = system: SF-295 CNS
[7] = system: SF-539 CNS
[8] = system: UACC-257 melanoma
[9] = system: M14 melanoma

Row | Structure (SMILES) | growth [1] | growth [2] | growth [3] | growth [4] | growth [5] | growth [6] | growth [7] | growth [8] | growth [9]
1 | Clc1ccc(C2CC(c3cccc(Nc4ccncc4)c3)=NN2c2ccccc2)cc1 (stereo unspecified) | 56.7% | 0.432% (active) | -72% (active) | 75.2% | 82.1% | 70% | 71.5% | 34.5% | -80.6% (active)
2 | Clc1cc(Cl)cc(N2N=C(c3cccc(Nc4ccncc4)c3)CC2c2ccccc2)c1 (stereo unspecified) | 35.7% | 0.584% (active) | 32.7% | 58.1% | 84.3% | 9.59% (active) | 80.9% | 84.7% | 64.1%
3 | CC(C)(C)CC(C)(C)Nc1c(-c2ccc3c(c2)OCO3)nc2cnccn12 | 101% | 72% | 111% | 83.9% | 84.1% | 86.2% | 91.5% | 101% | 45.9%
4 | S=c1[nH]cccc1-c1nnc2n1Nc1nc3ccccc3cc1CS2 | 120% | 99.5% | 97.1% | 92.9% | 101% | 112% | 96.1% | 110% | 101%
5 | CCN(CC)CCCCCCNc1cc(OC)cc2cccnc12 | 40.8% | -47.8% (active) | -77.4% (active) | 32.6% | 79.3% | 86.5% | 68.5% | 115% | -28.7% (active)
6 | Clc1ccc(N2N=C(c3cccc(Nc4ccncc4)c3)CC2c2ccc(Br)cc2)cc1 (stereo unspecified) | 24.8% | 1.38% (active) | -40.5% (active) | 31.8% | 72.2% | -69% (active) | 83.8% | 77.8% | 107%
7 | COc1nccnn1 | 96.2% | 80.7% | 120% | 110% | 114% | 136% | 104% | 109% | 108%
8 | COc1ccc(NC(=O)c2sc3nc(C)c(C(O)c4ccc(OC)cc4)cc3c2N)cc1 (stereo unspecified) | 25.6% | 9.99% (active) | 63.7% | 22.1% | 42% | -1.07% (active) | -11.4% (active) | 60.4% | 24.7%
9 | O=C(O)CCCCCCCCCCCCCCC(=O)O | 106% | 109% | 101% | 98.2% | 98.9% | 101% | 105% | 95.6% | 107%
10 | COc1ccc(C(=O)/C=C/c2c(OC)cc(OC)cc2OC)c(OC)c1 | 18.3% | 18.5% | 3.17% (active) | 44.4% | 36.5% | 11.3% | 8.25% (active) | 28.9% | 4.81% (active)
11 | CC[N+](CC)(CCCC(C)[N+]1(Cc2ccccc2)C(C)=CC=C1C)Cc1ccccc1 (stereo unspecified) | 101% | 54.6% | 87.8% | 78.6% | 98.9% | 97.8% | 97.6% | 84.2% | 66.5%
12 | C#Cc1cccc(NC(=O)Nc2ccc(NC(=O)CCl)cc2)c1 | 22.3% [8.25 µM] | 3.37% [8.25 µM] (active) | -80.5% [8.25 µM] (active) | -72.6% [8.25 µM] (active) | -82.9% [8.25 µM] (active) | 79.5% [8.25 µM] | -99.6% [8.25 µM] (active) | 35.1% [8.25 µM] | 4.51% [8.25 µM] (active)
13 | O=C1NC(=O)C(=Cc2cn(Cc3ccccn3)c3ccccc23)C(=O)N1 | 110% | 76.4% | 101% | 108% | 93.7% | 79.5% | 94.5% | 103% | 99.7%
14 | O=C(Nc1ccc2ncnc(Nc3ccc(Oc4cccc(F)c4)c(Cl)c3)c2c1)c1ccc(CN2CCOCC2)cc1 | 39.6% | 8.98% (active) | 38.9% | 46.1% | 49% | 27.3% | 53.2% | 53.1% | 14.7%
15 | CCN(CC)CCOC(COc1cc(C)cc(C)c1)COc1cc(C)cc(C)c1 | 48.1% | 2.57% (active) | 13.6% | 23.8% | 56.6% | 48.9% | 61.9% | 65.1% | 7.46% (active)
16 | O=c1[nH]nc(-c2ccc(Br)cc2)cc1Cc1ccc(O)cc1 | 91.5% | 81.5% | 106% | 87.6% | 89.8% | 107% | 102% | 106% | 107%
17 | O=C(N/N=C/c1ccc(F)cc1)c1ccccc1Nc1cccc(C(F)(F)F)c1 | 96.8% | 83.9% | 111% | 117% | 82.6% | 121% | 109% | 105% | 95%
18 | CC1(C)[C@H](O)CC[C@]2(C)[C@@H]1CC[C@@]13C[C@@H](CC[C@H]12)[C@@](O)(CO)C3 | 117% | 104% | 111% | 114% | 108% | 103% | 106% | 107% | -30.7% (active)
19 | CC1=NNC(=O)C1CCC(=O)N/N=C(\C)c1ccc2ccccc2c1 (stereo unspecified) | 102% | 97.6% | 120% | 111% | 98.9% | 323% | 94.8% | 99.9% | 113%
20 | COc1cc(/C=N/NC(=O)c2ccccc2Nc2cccc(C(F)(F)F)c2)ccc1O | 89.7% | 77.9% | 106% | 71.6% | 81.5% | 93.5% | 105% | 23.8% | 73.9%
21 | CS(=O)(=O)c1ccc(-c2cc3c(oc2=O)-c2ccccc2OC3O)cc1 (stereo unspecified) | 87.1% | 81% | 101% | 98.7% | 96.6% | 75.7% | 90.2% | -3.93% (active) | 101%
22 | COc1ccc(C2=NN(C(C)=O)C(c3cn(Cc4ccc(Cl)cc4)c4ccccc34)C2)cc1 (stereo unspecified) | 97.4% | 52.6% | 72.2% | 78.7% | 79.9% | 85.6% | 82.1% | 81.7% | 99.4%
23 | CN1CCN(c2cnc(C(=O)Nc3cc(F)cc4cccnc34)cn2)CC1 | 72.3% | 16.9% | 42.2% | 33.4% | 93.7% | 94.3% | 71.8% | 44.8% | 51.4%
24 | COc1cc(-c2cc(=O)oc3cc(O)ccc23)cc(OC)c1OC | 96.3% | 66.2% | 90.1% | 89.3% | 88.7% | 93.4% | 93.4% | 99.3% | 98.3%
25 | CCN(CC)S(=O)(=O)c1cccc([N+](=O)[O-])c1 | 117% | 96% | 99.2% | 105% | 93.4% | 94.4% | 98.9% | 67% | 84.9%
26 | COc1cc(OC)c(/C=C/C(=O)c2ccc(Nc3ncnc4ccccc34)cc2)c(OC)c1 | -26.5% (active) | 4.41% (active) | -39.8% (active) | -19.9% (active) | -71.9% (active) | -47.7% (active) | -56.6% (active) | -12% (active) | -15.5% (active)
27 | CCC1(CC)NC(=O)c2c(c3ccc(Cl)c(Cl)c3n2C)C1C#N (stereo unspecified) | 123% | 91.4% | 109% | 71.2% | 90.3% | 102% | 95.4% | 100% | 105%
28 | O=C(O)C(/C=C/c1ccco1)=N\Nc1nc(-c2ccc(Cl)cc2)cs1 | 70.1% | 65.7% | 79% | 84.8% | 50.9% | 27.8% | 43.4% | 72.2% | 43.7%
29 | COc1ccc(NS(=O)(=O)c2ccc(C)cc2)c([N+](=O)[O-])c1 | 111% | 93.2% | 96.2% | 96% | 101% | 110% | 110% | 98.7% | 109%
